Measurements published in PubChem BioAssay AID1745846 (National Center for Advancing Translational Sciences (NCATS), 2022).
Among all 1,400 compounds or so, about 30 (2%) were called active. Another 15% or so got no clear call; they are omitted. The list comes from a sample in which actives are over-represented; it also holds similar structures and randomly drawn compounds. Values without a mark were called inactive. The call rests on the fitted dose curve; in most records, active means well fitted inhibition curve with a large enough effect; inconclusive means small, poorly fitted or top-dose-only effect; inactive means flat fitted curve, though single readings scatter.

Assay: Firefly Luciferase Counterscreen for Inhibitors of ATXN expression
Conditions: luminescence; series mostly up to 57.5 µM; activity change, negative = inhibition: at the top concentration
From the text: University of Utah School of Medicine, Salt Lake City, Utah
Spinocerebellar ataxia type 2 (SCA2) is a multisystem neurodegenerative disease caused by a dominantly acting mutation leading to expansion of a polyQ domain in the ataxin-2 protein (ATXN2). SCA2 patients develop progressive ataxia and later lose function in other neuronal systems. Prominent parkinsonian signs develop in some patients. Like many neurodegenerative disorders, no symptomatic or disease-modifying treatments are known.
The primary objective of the proposed research is to identify compounds inhibiting ATXN2 expression and to test them for efficacy in SCA2 mouse models. We have developed a cell-based assay paired with an in vivo mouse model using identical luciferase expression constructs. This approach takes advantage of an ATXN2-luciferase transgene, with the luciferase gene flanked by the upstream and downstream portions of the ATXN2 gene. Here we describe a 5-7 dose quantitative high thoroughput screen (qHTS) for compounds lowering ATXN2 expression. We screened the NIH Molecular Libraries Small Molecule Repository (MLSMR) and NCGC's mechanistically annotated (MIPE) and drug repurposing (NPC) collections of compounds for lowering expression of an ATXN2-luciferase reporter in HEK-293 cells. The assay is a multiplexed cell viability assay to ensure target reduction in the absence of cytotoxicity. Secondary qHTS assays included a CMV-luciferase reporter expressed in HEK-293 cells as well as a biochemical assay using recombinant luciferase to detect inhibitors of the reporter enzyme. Compounds that inhibit ATXN2 expression but is not cytotoxic were selected for confirmatory and secondary screens.
PROTOCOL TABLE (as described by Inglese J, Shamu CE and Guy RK. 2007)
SEQUENCE No. (e.g., 1, 2, 3, etc.); […] (e.g., Cells, Incubation, Reagent, etc.); VALUE; DESCRIPTION.
2; Compounds; 23 nL; Kalypsis pintool (Wako USA) equipped with a 1536-well pin head.
3; Enzyme; 1 uL; recombinant firefly luciferase (prepared in 50 mM Tris HCl pH7.5, 10 mM MgCl2, 0.05% BSA, 0.01% Tween20) at final concentration of 10 nM. Wells containing buffer only were used as control (set as 100% inhibition when normalizing data).
4; Incubation; 10 min; room temperature.
5; Detection; Luminescence; Viewlux plate reader (PerkinElmer).
NOTES (numbers refer to Sequence numbers above)
1. Luciferase substrate is added to 1536 well, Greiner white assay plate. Evaporation was prevented by covering assay plates with metal lids containing holes to allow gas diffusion.
2. Compounds were added in a dose response manner with the final concentrations of 57, 11.4, 2.28, 0.46, 0.091, 0.018, 0.0037 uM. Vehicle-only plates, with DMSO being pin-transferred to columns 5-48, were inserted uniformly at the beginning and the end of each library to monitor and record any shifts in assay performance.
3. Recombinant firefly luciferase (10 nM final concentration) is added to the assay plate.
5. End-point luminescence is then measured on the Viewlux (PerkinElmer) imager equipped with a clear emission filter using a 2 sec exposure.
Inglese J, Shamu CE and Guy RK, Reporting data from high throughput screening of small molecule libraries, Nature Chemical Biology, 2007, 3(8): 438-441. doi.org/10.1038/nchembio0807-438.
On the % scale 0 is the no-effect control and ±100 the full control effect; potency means the concentration at half of the fitted maximal effect.

Row | SMILES | activity change, negative = inhibition [%] | Potency
1 | Clc1ccc2c(NCc3ccccc3)ccnc2c1 | -5.63 | 
2 | CS(=O)(=O)Nc1cccc(NC(=O)c2cccc3c(-c4cccc(C(N)=O)c4)coc23)c1 |  | 14.1 µM (active)
3 | CCOC(=O)N1CCC(c2cc(=O)n3[nH]c(C)c(-c4ccc(F)cc4)c3n2)CC1 | -8.39 | 
4 | CCc1nc2c(OCc3ccc(Cl)cc3)cccn2c1N(C=O)Cc1ccc(OC)cc1 | -3.69 | 
5 | COc1ccc(Cc2[nH]n3c(=O)cc(C(C)C)nc3c2-c2ccccc2)cc1 | -12.5 | 
6 | COC(=O)c1cc(NC(=O)c2cc(-c3ccc(C(F)(F)F)cc3)oc2C(F)(F)F)ccc1N1CCOCC1 | -5.33 | 
7 | Cc1cc(C(=O)N/N=C/c2ccc([N+](=O)[O-])s2)n[nH]1 | -6.06 | 
8 | COc1cccc(CNc2nc(NCc3ccccc3)nc3ccsc23)c1 | -12.5 | 
9 | Cc1nc2ccccc2n1/N=C/c1ccc([N+](=O)[O-])o1 | -2.11 | 
10 | Cc1cccc(NC(=O)c2cc(-c3ccccn3)nc3ccccc23)c1C | -2.28 | 
11 | CNC(=O)c1sc(N2N=C3/C(=C/c4ccccc4)CCCC3C2c2ccccc2)nc1C (stereo not given) | -2.34 | 
12 | NC(Cc1ccc(C(F)(F)F)cc1)c1csc(Nc2ccc(C(=O)c3ccccc3)cc2)n1 (stereo not given) | 0.547 | 
13 | CC1(C)Cc2ccccc2C2=NNC(=O)C2=N1 | -3.52 | 
14 | Cn1c2ccccc2c(=O)c2c(=O)n(C3CCCCC3)c(-c3cccs3)nc21 | -7.28 | 
15 | C=CCc1cccc(/C=N/NC(=O)CCC(=O)Nc2ccc(F)cc2)c1O | 2.3 | 
16 | CC(=O)Oc1ccc(N(C(C)=O)S(=O)(=O)c2ccc(C)cc2C)c2ccccc12 | -6.82 | 
17 | Cc1cccn2c(=O)c(/C=C(\C#N)C(N)=O)c(N3CCN(c4cccc(Cl)c4)CC3)nc12 | 0.85 | 
18 | O=C(N/N=C(\c1ccccc1)c1ccccn1)c1ccccc1Cl | -10.3 | 
19 | O=C(c1c(F)cccc1F)N1CCCC(c2nc(-c3ccc(Cl)cc3)no2)C1 (stereo not given) | -10.2 | 
20 | CCCC(=O)N1CCCC(c2cc(C(=O)Nc3ccccc3)no2)C1 (stereo not given) |  | 1.41 µM (active)
21 | O=C(NC(Nc1ncc(S(=O)(=O)c2ccc([N+](=O)[O-])cc2)s1)(C(F)(F)F)C(F)(F)F)c1ccc(Cl)cc1 | -10.1 | 
22 | O=C(Nc1nonc1-c1ccc(Cl)cc1)c1ccccc1 | 1.38 | 
23 | COc1ccc(Cl)cc1C(Nc1cccnc1)c1ccc2cccnc2c1O (stereo not given) | -1.9 | 
24 | N=c1n(CCN2CCCCC2)c2ccccc2n1CC(O)c1ccc(Cl)c(Cl)c1 (stereo not given) | 1.6 | 
25 | Cc1ccc(C2CC(=O)Nc3c2ccc2ccccc32)cc1[N+](=O)[O-] (stereo not given) | -4.69 | 

Row | SMILES | activity change, negative = inhibition [%] | Potency
26 | O=C(CNC(=O)c1ccccc1F)N/N=C/c1cc(Br)ccc1OC(=O)/C=C/c1ccco1 | -17.1 | 
27 | Cc1ccc(S(=O)(=O)N(C)C)cc1NC(=O)c1cncc(Br)c1 | 3.55 | 
28 | Cc1ccc(C(NC(=O)C2CCN(Cc3ccc(Cl)c(Cl)c3)CC2)c2ccccn2)cc1 (stereo not given) | -2.96 | 
29 | Cc1nc2c(OCc3ccc(C(F)(F)F)cc3)cccn2c1N(C)C(=O)CCC1CCCC1 | -4.05 | 
30 | CCCCn1c(=N)n(CCOc2ccc(C)cc2)c2ccccc21 | 2.78 | 
31 | Cc1nc2ccccc2c(=O)n1/N=C/c1cc(Br)ccc1O | -6.67 | 
32 | Clc1ccc(C[n+]2cc(-c3ccccc3)n3c2CCCCC3)c(Cl)c1 | 5.15 | 
33 | Cc1cc(NC(c2cccnc2)c2ccc3cccnc3c2O)no1 (stereo not given) | -3.83 | 
34 | NC(Cc1ccc(F)cc1)c1csc(NC(=O)NC(c2ccccc2)c2ccccc2)n1 (stereo not given) | 2.44 | 
35 | Cc1cc(C(=O)N/N=C/c2cc(Br)cc(Br)c2OC(=O)c2cccc(F)c2)n[nH]1 | -1.31 | 
36 | c1ccc(CNc2nc(-c3ccccn3)nc3ccccc23)cc1 | -7.78 | 
37 | CC(=O)NC(c1ccccc1)c1cc(Cl)c2cccnc2c1O (stereo not given) | -12.7 | 
38 | CN(c1ccccc1)S(=O)(=O)c1cccc(NC(=O)c2cc(=O)c3ccccc3o2)c1 | -0.345 | 
39 | O=C(Nc1nc(-c2ccccn2)cs1)Nc1ccc(F)cc1F |  | 25.1 µM (active)
40 | O=[N+]([O-])c1ccc(NC(c2ccccc2)c2ccc3cccnc3c2O)cc1 (stereo not given) | 0.892 | 
41 | CCCC(NCC(O)COc1ccc(-c2ccccc2)cc1)c1ccccc1 (stereo not given) | -3.86 | 
42 | Cc1cc(C)nc(N/N=C2/CCCC/C2=C\c2ccccc2)n1 | -3.98 | 
43 | COc1ccccc1/C=C/CN1CCCC(CO)(Cc2cccc(Cl)c2)C1 (stereo not given) | 2.16 | 
44 | Oc1ccccc1C(Nc1nccs1)c1ccc2cccnc2c1O (stereo not given) | -4.63 | 
45 | C(=N\Nc1ccc2nncn2n1)/c1ccccn1 | -5.45 | 
46 | CN1CCN(c2cc(-c3cc(O)c4ncccc4c3)ccn2)CC1 | -1.23 | 
47 | CC(C)CC(N)c1csc(Nc2ccc(C(=O)N(C)Cc3ccccc3)cn2)n1 (stereo not given) | 4.85 | 
48 | N#Cc1nc(Cc2cccc3ccccc23)oc1NCc1ccc(F)cc1 | -1.45 | 
49 | NC(c1csc(NC(=O)c2cccc(OC(F)(F)F)c2)n1)c1ccccc1Cl (stereo not given) | -0.688 | 
50 | CC[n+]1c(/C=C/N(C)c2ccccc2)oc2ccc(F)cc21 | 2.57 | 
